According to PubChem BioAssay (EPA / NIEHS):
Records with an inconclusive call do not appear. Activity calls are given as the source filed them. Rule for the calls: active = hit-call score of the fitted dose curve at least 0.9, where 1 is the maximum; inconclusive = response in the unintended direction; inactive = score below 0.9.

Columns and labels:
[1] = TOX21_p53_BLA_p2_viability: Viability Assessment in the Tox21 HCT-116 p53 Agonism Beta-lactamase Assay, Phase 2 (AID 2283591);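 note: actives lower the ATP signal meaning cytotoxicity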
Method in brief: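 HCT116 p53-bla cells, 4000/well, dosed after 5 h plating (217-fold dilution of DMSO stocks) and incubated 16 h at 37C. Viability taken as cellular ATP by CellTiter-Glo luminescence after 30 min RT; signal loss marks cytotoxicity.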

[2] = target: Cellular tumor antigen p53 (Homo sapiens) (UniProt P04637); assay: TOX21_p53_BLA_p2_ratio: Tox21 HCT-116 p53 Agonism Beta-lactamase Assay, Ratio, Phase 2 (AID 2283592)
Method in brief: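 First, HCT116 reporter cells settle for 5 h at 37C. Next, DMSO compound solutions are pinned in (217-fold dilution) and left 16 h. Finally, CCF4-AM substrate is loaded 2 h at room temperature and the 460/530 nm ratio read.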

[3] = TOX21_p53_BLA_p3_viability: Viability Assessment in the Tox21 HCT-116 p53 Agonism Beta-lactamase Assay, Phase 3 (AID 2283593);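 note: cells exposed to compound for 16 h before reading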
Method in brief: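 HCT116 cells, 4000/well, dosed 5 h after plating by pin transfer (217-fold dilution from DMSO stock) and incubated 16 h at 37C, 5% CO2. Viability read as ATP luminescence with CellTiter-Glo after 30 min at room temperature.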

[4] = target: Cellular tumor antigen p53 (Homo sapiens) (UniProt P04637); assay: TOX21_p53_BLA_p3_ratio: Tox21 HCT-116 p53 Agonism Beta-lactamase Assay, Ratio, Phase 3 (AID 2283596)
Method in brief: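 Cells were seeded at 4000/well, rested 5 h at 37C, then dosed with DMSO compound solutions (217-fold dilution) for 16 h. CCF4-AM substrate was loaded for 2 h at room temperature, and the 460/530 nm emission ratio was fitted for gain of signal versus DMSO.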

[5] = TOX21_p53_BLA_p4_viability: Viability Assessment in the Tox21 HCT-116 p53 Agonism Beta-lactamase Assay, Phase 4 (AID 2283597);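 note: hits lower the luminescence signal meaning cytotoxicity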
Method in brief: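 4000 HCT116 cells per well; 5 h attachment; compounds from DMSO, 217-fold dilution; 16 h at 37C. Then CCF4-AM, 2 h RT, followed by CellTiter-Glo, 30 min RT, luminescence. Decrease = cytotoxicity.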

[6] = target: Cellular tumor antigen p53 (Homo sapiens) (UniProt P04637); assay: TOX21_p53_BLA_p5_ratio: Tox21 HCT-116 p53 Agonism Beta-lactamase Assay, Ratio, Phase 5 (AID 2283599)
Method in brief: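 HCT-116 p53-bla cells (4000/well) plated 5 h, dosed with compound (217-fold DMSO dilution) for 16 h at 37 C; CCF4-AM substrate 2 h at room temperature. Activity is the 460/530 nm emission ratio (405 nm excitation), fitted in gain-of-signal direction versus DMSO.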

[7] = TOX21_p53_BLA_p5_viability: Viability Assessment in the Tox21 HCT-116 p53 Agonism Beta-lactamase Assay, Phase 5 (AID 2283600)
Method in brief: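 Decreased CellTiter-Glo luminescence denotes lost viability. Exposure: 16 h at 37C, 5% CO2, with compounds from DMSO stocks diluted 217-fold in wells of 4000 cells.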

[8] = target: Cellular tumor antigen p53 (Homo sapiens) (UniProt P04637); assay: TOX21_p53_BLA_p4_ratio: Tox21 HCT-116 p53 Agonism Beta-lactamase Assay, Ratio, Phase 4 (AID 2283601)
Method in brief: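 HCT-116 p53 beta-lactamase reporter cells (4000/well) preincubated 5 h, then compound (217-fold dilution of DMSO stock) for 16 h at 37C. CCF4-AM substrate added 2 h at room temperature; 460/530 nm emission ratio fitted upward versus DMSO.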

Measured: AC50

Chain of Cellular tumor antigen p53 (Homo sapiens) (P04637 whole entry, looked up): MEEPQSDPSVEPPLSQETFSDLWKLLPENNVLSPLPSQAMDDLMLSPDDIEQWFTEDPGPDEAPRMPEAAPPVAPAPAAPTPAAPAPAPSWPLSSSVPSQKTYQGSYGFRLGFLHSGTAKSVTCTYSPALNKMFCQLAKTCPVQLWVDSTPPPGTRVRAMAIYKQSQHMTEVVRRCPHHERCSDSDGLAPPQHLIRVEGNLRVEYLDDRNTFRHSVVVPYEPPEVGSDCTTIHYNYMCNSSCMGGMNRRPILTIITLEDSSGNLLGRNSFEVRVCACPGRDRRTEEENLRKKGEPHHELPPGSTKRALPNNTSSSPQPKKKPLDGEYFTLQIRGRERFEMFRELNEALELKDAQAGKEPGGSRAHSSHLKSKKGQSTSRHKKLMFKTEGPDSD

Cc1nnc2n1-c1sc(CCc3ccc(CC(C)C)cc3)cc1C(c1ccccc1Cl)=NC2C (stereo not drawn)
active: [1] 23 µM | [2] 31 µM | [3] 29 µM | [4] 27.4 µM | [5] 24.8 µM | [6] 39.8 µM | [7] 23 µM | [8] 42.2 µM

Fc1ccc(C(OCCN2CCN(CCCc3ccccc3)CC2)c2ccc(F)cc2)cc1
active: [1] 33 µM | [2] 33.7 µM | [3] 31 µM | [4] 24.9 µM | [5] 25.1 µM | [6] 40.4 µM | [7] 38.4 µM | [8] 39 µM

C/C(=C\c1csc(C)n1)[C@@H]1C[C@@H]2O[C@]2(C)CCC[C@H](C)[C@H](O)[C@@H](C)C(=O)C(C)(C)[C@@H](O)CC(=O)O1
active: [2] 0.0698 µM | [4] 0.0123 µM | [6] 0.732 µM | [8] 0.0121 µM
inactive: all other assays above

O=[Se]=O
inactive: [6]
active: [1] 16.1 µM | [2] 2.8 µM | [3] 7.66 µM | [4] 0.777 µM | [5] 21 µM

Clc1ccc(CSC(Cn2ccnc2)c2ccc(Cl)cc2Cl)cc1 (stereo not drawn)
active: [2] 17.7 µM | [8] 15.4 µM
inactive: all other assays above

OCC(Cl)CCl (stereo not drawn)
not listed: [8]
inactive: all other assays above

O=[N+]([O-])c1ccccc1CCl
inactive: all assays above
